The values below come from PubChem BioAssay AID1159506 (National Center for Advancing Translational Sciences (NCATS), 2015).

The full ranking holds about 59,000 sequences; the median of the read-out is about -0.00055, and the lowest 2% start at about -2. This is one part of a sample in which the lowest values are shown more often than they occur.

The nature of the test: Identification of proteins required for the processing of the EWS-FLI1 nascent transcript.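 Also: robust z of luciferase light less the median z of siRNAs with the same seed.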 To be noted: TC32 Ewing sarcoma NR0B1-luc vs CMV-luc (EWS-FLI1 target promoter against control promoter), 48 h; screened at 20 nM (by protocol). Summed up:
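Parallel TC32-NR0B1-luc and TC32-CMV-luc reverse transfections with 20 nM siRNA in RPMI-1640/10% FBS, luciferase measured 48 h later. Seed-adjusted z-scores from normalized, z-score-MAD transformed data; AllStars negative and siGL4 controls on each plate.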
In turn, UCUCGAUGAAGUCAAACAG against COPG1 came in with a seed-corrected z-score of -2.97.

In the case of UUUAUCCUCAAAACUCUCC against C6orf10, the seed-corrected z-score was 0.952.

ACAGAUAUAGGAGAAAGCC against NUMBL yielded a seed-corrected z-score of 0.00267.

For the sequence AAACUCAAAAUCCCGUUGC against ZC3H10, the seed-corrected z-score came to 0.108.

UUGUUGUCCAUAAUUGUCC against RNF8: the seed-corrected z-score turned out to be 1.95.

The sequence UGAACAUACAUCUUGAAUC against SRP19 yielded a seed-corrected z-score of 0.739.

Sequence UGCUUGUCUAAGCCUUUGG against RPS12P9 yielded a seed-corrected z-score of -2.08.

UUUCGUUUGAGAAAUGCGC against MED23 returned a seed-corrected z-score of 0.711.

For the sequence UCAGGUGUAGGAUUCCGAC against XAGE2, the seed-corrected z-score is -2.85.

Regarding UGUGAUGUUAGCAAUCUUC against TAS2R41, the seed-corrected z-score is -0.517.

As to AUUGUUACUAUUGGACAGG against RFPL4A, the seed-corrected z-score was determined as 0.248.

Sequence UACCCAUCCGCAUCACUGC against CD320 came in with a seed-corrected z-score of 0.0894.

As to GUUGUAUUCGUCGUCGUCC against NKX6-2, the seed-corrected z-score turned out to be 0.127.

AUGGUGAAGACGUAGUUGC against CACNA1H yielded a seed-corrected z-score of -1.21.

UACUUGACUGAAAUGUCUC against ZNF829: the seed-corrected z-score is -0.616.

AGCUUGAGAAUUUACUUGG against HIST1H2BL showed a seed-corrected z-score of -2.21.

In turn, UAACGAGAAAGACGGAUGC against CEP104 gave a seed-corrected z-score of -0.248.

UUGUGGGUGGUGAAGAGGC against EPOR gave a seed-corrected z-score of 0.293.

For the sequence AUACUGGACACUCUUGCCG against RNF5, the seed-corrected z-score is -2.86.

The sequence UCACUUACAAAGCUCAGAG against LUZP1 showed a seed-corrected z-score of -1.94.

For UACAGCAUAAUCUCAUUUG against BPY2, the seed-corrected z-score is 0.91.

Take UCUGGUACUCAGAAGGUCC against COPS5: the seed-corrected z-score is 1.12.

AAUGAAAUAGUGCUGUUUG against KCTD1 returned a seed-corrected z-score of 0.318.

AUUCGAAUUAGGUAUUGGG against MAK16 showed a seed-corrected z-score of 0.538.

Sequence UAUCGAAGAUAAAUCAGCC against SLC7A11 displayed a seed-corrected z-score of 0.269.

For the sequence AAGCGGUUAACGAAAAGGC against SLC2A1, the seed-corrected z-score was 1.37.

For the sequence UCCUCUGUAACCACACUCG against GPT2, the seed-corrected z-score worked out at -0.193.

In turn, UUCUUGGUAAGAUCGAGAG against RNF43 gave a seed-corrected z-score of -2.77.

AGCAGGAUAAAAACGAUCU against TMC4 displayed a seed-corrected z-score of 0.756.

In turn, AAAUCAGUGGGAAAGAUCC against DENND3 returned a seed-corrected z-score of 1.04.

For UAAUUGACCAGCUUACUAC against PRAMEF2, the seed-corrected z-score was 1.04.

Regarding UCCACUUAAACACUCCUCC against DCLRE1C, the seed-corrected z-score was -2.25.

Regarding AAUGAUAUCUGUGAUCGCC against RABGEF1, the seed-corrected z-score was -0.242.

UAGGUUGGAGAAUUGUUCC against T: the seed-corrected z-score was found to be -0.372.

Consider UUCUAUACCCAGUACAUGG against ZNF112, for which the seed-corrected z-score was 1.1.

AUGGGUUCCAGCAACAAUC against TMEM65 registered a seed-corrected z-score of 0.797.

For the sequence AACGGAAAUGCUGACAUCG against EPRS, the seed-corrected z-score worked out at -0.386.

For UUUCCUCUUAGUCAACUUC against CHIC1, the seed-corrected z-score is -0.602.

UAAGAUAUUUGUCCAACAG against YWHAB displayed a seed-corrected z-score of 0.25.

In turn, UCACUGUCGCCGUCAAAGC against CCKBR registered a seed-corrected z-score of -2.68.

Regarding UAAAUGGCCGUGAUCAAUC against PRDM16, the seed-corrected z-score was found to be -0.168.

UAAUAUCCGGUAAGAAUCC against DDB2 yielded a seed-corrected z-score of -0.365.

On to AUAAGUUGCAGCAAAAUCC against MAB21L1, for which the seed-corrected z-score was -0.725.

ACCGUUGUAGUCUCCAUCG against ANO1: the seed-corrected z-score is -11.8.

In the case of UACCCAUAUAUUUAAAGCC against PQLC3, the seed-corrected z-score is 0.395.

Sequence AAACGAAACAUGACGACAC against RSG1 displayed a seed-corrected z-score of -0.0435.

AUAUGGUCCUUCUUAUUGC against HSD52 showed a seed-corrected z-score of 0.199.

UUAUUUUGAAUAGCCUUCC against SERBP1 gave a seed-corrected z-score of 1.09.

UUGGUGUUGGGCAACUUGU against HOXB4 had a seed-corrected z-score of 0.286.

Consider UCGAUCUUCAGGUCGUUGC against ATXN1, for which the seed-corrected z-score was -0.921.

Consider AUGAGUACAGACAAGGUCC against DRD1, for which the seed-corrected z-score is -0.626.

Sequence AAAGAGGAAACGGUAGGCC against JAGN1 yielded a seed-corrected z-score of -2.67.

With UUGAAGUUUUCAAUUGUGC against CYSLTR2, the seed-corrected z-score is -0.797.

In turn, AUAAAUGAUACGGGUGCUC against TPI1 showed a seed-corrected z-score of -0.201.

For UAUUAGGAGAUAUGAAGUG against PSMB7, the seed-corrected z-score worked out at 0.622.

Take UGUGCUAUAAGAGAUCCAG against TANC2: the seed-corrected z-score is -0.454.

Sequence UAAGCUAUUUCCUCGGCUC against MTCH2 registered a seed-corrected z-score of 0.402.

Turning to AGUUGUAGAAGAACGAAUC against PSMD2, the seed-corrected z-score is -3.28.

Consider UACAGCAUCGUCUUCUACC against TMEM246, for which the seed-corrected z-score is 0.565.

In turn, UAGAGAGACAGGGUGCAGG against C1orf162 registered a seed-corrected z-score of -2.87.

AAGACUUCCAUCUAAGAUC against SLC39A11: the seed-corrected z-score was found to be -1.62.

For UGAAUGUCAAUGUCGUAUG against PCDHB1, the seed-corrected z-score was -0.133.

UCCAUUGCAAUUGUGCCCA against MAGEA4 had a seed-corrected z-score of -0.0267.

In the case of UGCUGAAUAGGUCCAAUCC against HERPUD1, the seed-corrected z-score was -1.46.

In turn, UCGGUAACAAAAAUUAGUG against RNF217 gave a seed-corrected z-score of 0.42.

The sequence UUAUGUCUCAUGAGUCGGU against ZNF548 yielded a seed-corrected z-score of -0.149.

Turning to UUAGUGAUAUUCUUGACAG against PSMD5, the seed-corrected z-score was 0.816.
